The supplement of paper PMC10338343
± gives the standard deviation. In all, about 8,200 sequences were measured (“pre-steady-state target cleavage rate”: median about 0.024, highest 2% from about 1.3 on). What follows is part of a selection rich in the highest values, with near analogues and random picks from the rest.

Test system: MIWI (PIWIL1) piRISC loaded with L1MC piRNA (30 nt)
Test: pre-steady-state target cleavage rate (min^-1); MIWI and MILI are mouse PIWI proteins and EfPiwi is from a freshwater sponge; tags in brackets are library labels; higher = faster piRNA-guided slicing of the target
Settings: guide: L1MC piRNA 5'p-UAACUAAAUACUAUGCAAGCUGUAGGUCCU
Method: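 Cleave-'n-Seq: a library of target RNAs (target site embedded in constant flanks, ACAGCATTCCGCGTTAGTGATATCCG... 5' flank; DNA-blocked outside the site) at 0.1 nM was incubated with 1 nM active mouse MILI or MIWI piRISC (synthetic 5'-monophosphorylated piRNA guide) with or without 500 nM mouse GTSF1 at 33 °C for 1 min to 16 h. Uncleaved targets were sequenced and normalised to non-target controls, and the pooled three trials were fitted to a burst-and-steady-state model to give the pre-steady-state cleavage rate (min^-1; k3 is constrained to at most 1e-4). Sequence is the target site only; target names encode pairing extent (gX:gY) and contiguous / 1-mismatch / 2-mismatch / bulge geometry. Fits with R² ≤ 0 are excluded.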

[1] = auxiliary factor: 500 nM mouse GTSF1
[2] = auxiliary factor: none (no GTSF1)

Sequence: UCGACCUACAGCUUGCAUAGUAUUUAGUUG [g2:g28:cont:t1G]
- pre-steady-state target cleavage rate [1]: 0.569 ± 0.04
- pre-steady-state target cleavage rate [2]: 0.0703 ± 0.013

Sequence: UGGACCAACAGCAUGCAUAGUAUUUAGUUA
- pre-steady-state target cleavage rate [1]: 1.24 ± 0.046
- pre-steady-state target cleavage rate [2]: 0.0449 ± 0.01

Sequence: UCCUGCUACAGCUUGCAUGGUAUUUAGUUA
- pre-steady-state target cleavage rate [1]: 1.2 ± 0.1
- pre-steady-state target cleavage rate [2]: 0.0413 ± 0.0095

Sequence: UCGACCUGCAGCUUGCAUAGUAUUUAGUUA
- pre-steady-state target cleavage rate [1]: 1.41 ± 0.072
- pre-steady-state target cleavage rate [2]: 0.0674 ± 0.013

Sequence: UCCACCUACACCAUGCAUAGUAUUUAGUUA
- pre-steady-state target cleavage rate [1]: 0.719 ± 0.036
- pre-steady-state target cleavage rate [2]: 0.0161 ± 0.003

Sequence: UCCUGGAACAGCUUGCAGUAGUAUUUAGUUA
- pre-steady-state target cleavage rate [1]: 0.00503 ± 0.0043

Sequence: AGCACCUACAGCUUGCAUACUAUUUAGUUA
- pre-steady-state target cleavage rate [1]: 0.471 ± 0.099
- pre-steady-state target cleavage rate [2]: 0.00711 ± 0.0024

Sequence: UCCUCCUACAGGAUGCAUAGUAUUUACAAA
- pre-steady-state target cleavage rate [1]: 0.253 ± 0.041

Sequence: UCGUCCUAGAGCUUGCAUAGUAUUUAGUUA
- pre-steady-state target cleavage rate [1]: 0.957 ± 0.041
- pre-steady-state target cleavage rate [2]: 0.0436 ± 0.0072

Sequence: UCGACCUACUGCUUGGAUAGUAUUUAGUUA
- pre-steady-state target cleavage rate [1]: 1.67 ± 0.068
- pre-steady-state target cleavage rate [2]: 0.0575 ± 0.0089

Sequence: UCCUCCUACAGCUUGCUAGUAUUUAGUUA
- pre-steady-state target cleavage rate [1]: 0.0615 ± 0.017

Sequence: UCCACCUACAGCUUCGAUAGUAUUUAGAAA
- pre-steady-state target cleavage rate [1]: 0.0807 ± 0.021

Sequence: UGGACCUACAGCAUUGCAUAGUAUUUAGUUA
- pre-steady-state target cleavage rate [1]: 1.27 ± 0.11
- pre-steady-state target cleavage rate [2]: 0.0665 ± 0.014

Sequence: UCCUCCUACAGCUUACAUAGUAUUUAGUUA
- pre-steady-state target cleavage rate [1]: 1.14 ± 0.031
- pre-steady-state target cleavage rate [2]: 0.0275 ± 0.0041

Sequence: AGGACCUUCAGCUUCCAUAGUAUUUAGUUA
- pre-steady-state target cleavage rate [1]: 0.101 ± 0.023
- pre-steady-state target cleavage rate [2]: 0.00546 ± 0.0024

Sequence: UGGACCUACUGCUUGCAUAGUAUUUAGUAA
- pre-steady-state target cleavage rate [1]: 0.708 ± 0.039
- pre-steady-state target cleavage rate [2]: 0.0421 ± 0.008

Sequence: UCCUGGAACAGGUAGCAUAGUAUUUAGUUA
- pre-steady-state target cleavage rate [1]: 0.266 ± 0.026
- pre-steady-state target cleavage rate [2]: 0.00407 ± 0.0017

Sequence: UCCUGGAUCCGCUUGCAUAGUAUUUAGUUA
- pre-steady-state target cleavage rate [1]: 0.927 ± 0.053
- pre-steady-state target cleavage rate [2]: 0.031 ± 0.0075

Sequence: UCCUCCAUACAGCUUGCAUAGUAUUUAGUUA
- pre-steady-state target cleavage rate [1]: 0.364 ± 0.019
- pre-steady-state target cleavage rate [2]: 0.0335 ± 0.0051

Sequence: UCCUGCAACAGCUUGCAUAGUAUUUAGAAA
- pre-steady-state target cleavage rate [1]: 0.429 ± 0.059
- pre-steady-state target cleavage rate [2]: 0.00469 ± 0.0034

Sequence: UCGACCUACAGCUUGCAUAGUAUUUAGUUC [g2:g28:cont:t1C]
- pre-steady-state target cleavage rate [1]: 1.22 ± 0.045
- pre-steady-state target cleavage rate [2]: 0.0714 ± 0.013

Sequence: UCCUGGUACAGCUUGCAUAGUAUUUGGUUA
- pre-steady-state target cleavage rate [1]: 0.449 ± 0.037
- pre-steady-state target cleavage rate [2]: 0.0417 ± 0.0074

Sequence: UGGACACUACAGCUUGCAUAGUAUUUAGUUA
- pre-steady-state target cleavage rate [1]: 1.04 ± 0.063
- pre-steady-state target cleavage rate [2]: 0.0643 ± 0.0081

Sequence: UGGAGGUACAGCUUGCAUAGUAUUUUCAAA
- pre-steady-state target cleavage rate [1]: 0.0674 ± 0.014
- pre-steady-state target cleavage rate [2]: 0.00316 ± 0.0017

Sequence: AGGACCUACAGCAUGGAUAGUAUUUAGUUA
- pre-steady-state target cleavage rate [1]: 1.57 ± 0.086
- pre-steady-state target cleavage rate [2]: 0.0502 ± 0.0089

Sequence: UGGACCAACAGCUUGGAUAGUAUUUAGUUA
- pre-steady-state target cleavage rate [1]: 1.49 ± 0.054
- pre-steady-state target cleavage rate [2]: 0.0691 ± 0.011

Sequence: UCCUGGAUCAGCUUGCAUACUAUUAAGUUA
- pre-steady-state target cleavage rate [1]: 0.101 ± 0.015
- pre-steady-state target cleavage rate [2]: 0.00664 ± 0.0024

Sequence: UCCGCCUACAGCUUGCAUAGUAUUUAGUUA
- pre-steady-state target cleavage rate [1]: 1.23 ± 0.05
- pre-steady-state target cleavage rate [2]: 0.0714 ± 0.011

Sequence: UGCACCUACACCUUGCAUAGUAUUUAGUUA
- pre-steady-state target cleavage rate [1]: 0.967 ± 0.059
- pre-steady-state target cleavage rate [2]: 0.0415 ± 0.0067

Sequence: UCCUCCUACAGCUUGCAUAGUACUUUAGUUA
- pre-steady-state target cleavage rate [1]: 0.588 ± 0.024
- pre-steady-state target cleavage rate [2]: 0.00867 ± 0.0017

Sequence: UCCUGGAUCUAGCUUGCAUAGUAUUUAGUUA
- pre-steady-state target cleavage rate [1]: 0.86 ± 0.04
- pre-steady-state target cleavage rate [2]: 0.0445 ± 0.011

Sequence: AGGACCUACAGCUUGCAUAGUAAAAACAAA
- pre-steady-state target cleavage rate [1]: 0.268 ± 0.068

Sequence: UCCACCUUCAGCUUGCUUAGUAUUUAGUUA
- pre-steady-state target cleavage rate [1]: 1.16 ± 0.037
- pre-steady-state target cleavage rate [2]: 0.0231 ± 0.005

Sequence: UCCUCCUUCAGCUUGCAAAGUAUUUAGUUA
- pre-steady-state target cleavage rate [1]: 1.16 ± 0.041
- pre-steady-state target cleavage rate [2]: 0.0323 ± 0.0072

Sequence: UCGACCUUCAGCUUGGAUAGUAUUUAGUUA
- pre-steady-state target cleavage rate [1]: 1.49 ± 0.05
- pre-steady-state target cleavage rate [2]: 0.0525 ± 0.0074

Sequence: UCCUGGAUGUCGAACGUAAGUAUUUAUUA
- pre-steady-state target cleavage rate [1]: < 0.0001
- pre-steady-state target cleavage rate [2]: < 0.0001

Sequence: UGGACCUCACAGCUUGCAUAGUAUUUAGUUA
- pre-steady-state target cleavage rate [1]: 1.46 ± 0.084
- pre-steady-state target cleavage rate [2]: 0.0711 ± 0.014

Sequence: UGGACCUACAACUUGCAUAGUAUUUAGUUA
- pre-steady-state target cleavage rate [1]: 1.5 ± 0.062
- pre-steady-state target cleavage rate [2]: 0.08 ± 0.013

Sequence: UCCACCUUCAGCUUGCAAAGUAUUUAGUUA
- pre-steady-state target cleavage rate [1]: 1.17 ± 0.038
- pre-steady-state target cleavage rate [2]: 0.0305 ± 0.0063

Sequence: UCCUGGUACAGCUUGCAUAGUUAUUAGUAA
- pre-steady-state target cleavage rate [1]: 0.0627 ± 0.017
- pre-steady-state target cleavage rate [2]: 0.00413 ± 0.0036

Sequence: ACGACCUUCAGCUUGCAUAGUAUUUAGUUA
- pre-steady-state target cleavage rate [1]: 1.45 ± 0.042
- pre-steady-state target cleavage rate [2]: 0.0921 ± 0.015

Sequence: UCCUGGAACAGCUUGCAUAGUAUUUAGAUA
- pre-steady-state target cleavage rate [1]: 0.406 ± 0.042
- pre-steady-state target cleavage rate [2]: 0.0172 ± 0.0058

Sequence: UCGACCUACAGCUUACAUAGUAUUUAGUUA
- pre-steady-state target cleavage rate [1]: 1.59 ± 0.062
- pre-steady-state target cleavage rate [2]: 0.0382 ± 0.0069

Sequence: UCCACCUACAGCUUGCAUAGUAAAAAGAAA
- pre-steady-state target cleavage rate [1]: 0.102 ± 0.028

Sequence: AGGACCUACCGCUUGCAUAGUAUUUAGUUA
- pre-steady-state target cleavage rate [1]: 1.43 ± 0.082
- pre-steady-state target cleavage rate [2]: 0.0866 ± 0.017

Sequence: UCCUGGUUACAGCUUGCAUAGUAUUUAGUUA
- pre-steady-state target cleavage rate [1]: 1.01 ± 0.048
- pre-steady-state target cleavage rate [2]: 0.0561 ± 0.011

Sequence: AGGAGGAACAGCUUGCAUAGUAUUUAGUUA
- pre-steady-state target cleavage rate [1]: 1.41 ± 0.065
- pre-steady-state target cleavage rate [2]: 0.0955 ± 0.019

Sequence: AGCACCUAGAGCUUGCAUAGUAUUUAGUUA
- pre-steady-state target cleavage rate [1]: 1.47 ± 0.37
- pre-steady-state target cleavage rate [2]: 0.00468 ± 0.0035

Sequence: AGGACCUACACGCUUGCAUAGUAUUUAGUUA
- pre-steady-state target cleavage rate [1]: 1.1 ± 0.065
- pre-steady-state target cleavage rate [2]: 0.0703 ± 0.01

Sequence: AGGACCACAGCUUGCAUAGUAUUUAGUUA
- pre-steady-state target cleavage rate [1]: 1.29 ± 0.066
- pre-steady-state target cleavage rate [2]: 0.0967 ± 0.019

Sequence: AGGACGUACAGCUUGGAUAGUAUUUAGUUA
- pre-steady-state target cleavage rate [1]: 1.36 ± 0.067
- pre-steady-state target cleavage rate [2]: 0.0579 ± 0.0083

Sequence: UCGACCAUACAGCUUGCAUAGUAUUUAGUUA
- pre-steady-state target cleavage rate [1]: 0.86 ± 0.039
- pre-steady-state target cleavage rate [2]: 0.0901 ± 0.015

Sequence: UGGACCUACAGUUUGCAUAGUAUUUAGUUA
- pre-steady-state target cleavage rate [1]: 1.5 ± 0.088
- pre-steady-state target cleavage rate [2]: 0.0675 ± 0.013

Sequence: UGGAGGAACAGCUUGCAUAGUAUUUAGAAA
- pre-steady-state target cleavage rate [1]: 0.364 ± 0.037
- pre-steady-state target cleavage rate [2]: 0.00934 ± 0.004

Sequence: UCCACCUACAGGUUGCAUAGUAUUUACAAA
- pre-steady-state target cleavage rate [1]: 0.336 ± 0.052

Sequence: UGGACGUACAGCUUGCAUUGUAUUUAGUUA
- pre-steady-state target cleavage rate [1]: 0.79 ± 0.05
- pre-steady-state target cleavage rate [2]: 0.0432 ± 0.01

Sequence: UCCACCUACAGCAAGCAUAGUAUUUAGUAA
- pre-steady-state target cleavage rate [1]: 0.507 ± 0.042

Sequence: UCCUCCUACACGUUGCAUAGUAUUUAGUAA
- pre-steady-state target cleavage rate [1]: 0.507 ± 0.035
- pre-steady-state target cleavage rate [2]: 0.00568 ± 0.0015

Sequence: UCGACCUGACAGCUUGCAUAGUAUUUAGUUA
- pre-steady-state target cleavage rate [1]: 1.25 ± 0.057
- pre-steady-state target cleavage rate [2]: 0.0632 ± 0.011

Sequence: AGGACCUACAGCUUGCAUAGUAUUUAGUUG [g2:g30:cont:t1G]
- pre-steady-state target cleavage rate [1]: 0.455 ± 0.046
- pre-steady-state target cleavage rate [2]: 0.0773 ± 0.018

Sequence: AGGACCUACAGCUUGCAUAGUAUUUAGUUA [g2:g30:cont:t1A]
- pre-steady-state target cleavage rate [1]: 1.35 ± 0.057
- pre-steady-state target cleavage rate [2]: 0.0941 ± 0.015

Sequence: UCCACCUACAGCUUGCAUUCAAUUUAGUUA
- pre-steady-state target cleavage rate [1]: 0.0179 ± 0.0084

Sequence: UCCUGGAACAGCUGCAUAGUAUUUAGUUA
- pre-steady-state target cleavage rate [1]: 0.767 ± 0.044
- pre-steady-state target cleavage rate [2]: 0.00757 ± 0.0034
